# Measured values as given in PubChem BioAssay (NCATS).
# A number with no mark means an inactive call. Inconclusive results are not listed. Activity calls are given as the source filed them. Unless noted, calls come from the whole dose curve; as a rule, active = well fitted curve in the direction sought with a large enough effect; inconclusive = small, poorly fitted or top-dose-only effect, or another doubt; inactive = no such curve, though single readings can be large; an effect the other way counts as inactive or inconclusive.
# Columns and labels:
# [1] = target: Lysosomal acid glucosylceramidase (Homo sapiens) (UniProt P04062); experiment: Glucocerebrosidase-p2 (AID 348; in the data active = potency below about 10 µM; note: potency is the fitted concentration of half-maximal effect); settings: purified GBA, blue fluorogenic substrate, 40 min
# Lysosomal acid glucosylceramidase (Homo sapiens), sequence (P04062 whole entry, looked up): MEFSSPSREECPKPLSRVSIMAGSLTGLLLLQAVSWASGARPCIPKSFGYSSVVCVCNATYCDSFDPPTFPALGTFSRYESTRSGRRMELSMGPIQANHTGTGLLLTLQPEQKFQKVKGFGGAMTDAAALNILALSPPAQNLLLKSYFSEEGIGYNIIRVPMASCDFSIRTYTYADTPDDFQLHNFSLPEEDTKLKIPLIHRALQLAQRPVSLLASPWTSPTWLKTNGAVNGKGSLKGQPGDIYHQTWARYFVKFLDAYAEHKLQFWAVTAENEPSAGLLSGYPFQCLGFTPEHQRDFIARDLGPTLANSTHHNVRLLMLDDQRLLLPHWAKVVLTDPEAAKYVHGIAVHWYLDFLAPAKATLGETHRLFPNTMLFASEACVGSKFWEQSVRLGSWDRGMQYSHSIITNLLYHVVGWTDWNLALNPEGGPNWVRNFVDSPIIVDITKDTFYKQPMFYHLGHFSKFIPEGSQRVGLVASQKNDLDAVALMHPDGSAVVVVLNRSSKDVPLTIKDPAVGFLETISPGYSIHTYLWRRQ
# Summary of the method: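 Normal human glucocerebrosidase (0.2 nM) with blue fluorogenic substrate (80 uM final) in citrate/phosphate pH 5.9 with 10mM sodium taurocholate, 0.01% tween-20; 40 min RT, NaOH/glycine stop; fluorescence Ex 365/Em 440; AC50 from a titration from 0.6 nM upwards.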
# [2] = AP1 Signaling Pathway (AID 357; active = well fitted curve in either direction with a large enough effect, not every such curve was filed as active;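 note: ME-180 reporter cells stimulated with EGF at its EC50 level; % is set by controls: 0 for no effect and ±100 for the full control effect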); settings: ME-180 AP-1-bla reporter, EGF-induced, beta-lactamase ratio, 5 h; at 7.69 µM (top of the series) unless noted
# Summary of the method: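 Beta-lactamase reporter under AP-1 response element, ME-180 background. Stimulus: EC50 EGF. Compound exposure 5 h, 37 °C. Detection: CCF4, 2.5 h RT, 460/530 nm. Values: AC50 from titration.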
# [3] = target: Cytochrome P450 1A2 (Homo sapiens) (UniProt P05177); experiment: p450-cyp1a2 (AID 410; calls by dose curve; note: potency is the fitted concentration of half-maximal effect;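 for activity change, negative = inhibition: -100% = full effect of reference inhibitor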); settings: recombinant CYP1A2, luciferin-ME demethylation, luminescence; series mostly up to 57 µM
# Cytochrome P450 1A2 (Homo sapiens), sequence (P05177 whole entry, looked up): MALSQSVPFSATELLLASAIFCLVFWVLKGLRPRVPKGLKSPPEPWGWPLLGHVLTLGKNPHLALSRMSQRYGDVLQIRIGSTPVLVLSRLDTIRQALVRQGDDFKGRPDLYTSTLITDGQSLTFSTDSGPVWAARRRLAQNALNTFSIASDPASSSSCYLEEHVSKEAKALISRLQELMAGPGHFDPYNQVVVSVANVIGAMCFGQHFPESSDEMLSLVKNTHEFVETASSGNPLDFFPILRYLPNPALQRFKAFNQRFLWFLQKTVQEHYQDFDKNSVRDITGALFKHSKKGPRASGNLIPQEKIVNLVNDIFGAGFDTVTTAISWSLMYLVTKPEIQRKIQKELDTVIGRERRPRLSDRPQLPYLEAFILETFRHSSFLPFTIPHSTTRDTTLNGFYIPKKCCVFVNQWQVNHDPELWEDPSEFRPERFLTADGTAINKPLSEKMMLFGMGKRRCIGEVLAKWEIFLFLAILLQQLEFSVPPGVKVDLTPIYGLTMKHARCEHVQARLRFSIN
# Summary of the method: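 Luminescent demethylation readout: Luciferin-ME (100uM, equal to Km) turned over by 20nM CYP1A2 for 60 min at room temperature after NADPH regeneration addition, following 10 min compound preincubation. Normalization used 57 uM furafylline as full inhibition.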
# [4] = NFAT Signaling Pathway (AID 444; active = well fitted curve in either direction with a large enough effect, not every such curve was filed as active;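 note: carbachol stimulus at about its EC50 of 1 µM final; % is set by controls: 0 for no effect and ±100 for the full control effect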); settings: Jurkat NFAT-bla M1, carbachol, beta-lactamase ratio, 5 h; at 7.69 µM (top of the series) unless noted
# Summary of the method: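 Jurkat cells with NFAT-driven β-lactamase reporter and co-expressed M1 receptor, stimulated with carbachol (final 1 uM, ~EC50), compound titration, 5 h at 37 °C. CCF4 loaded 1 h at RT; 460/530 nm ratio gave %activity and AC50.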
# [5] = Stat Signaling Pathway (AID 446; active = well fitted curve in either direction with a large enough effect, not every such curve was filed as active;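 note: ME-180 cervical cancer cells given 40 pM IL-6 alongside compound; SIE-controlled beta-lactamase reporter measured as 460/530 nm FRET emission ratio; % is set by controls: 0 for no effect and ±100 for the full control effect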); settings: ME-180 (cervical carcinoma) SIE beta-lactamase reporter, IL-6 stimulated, 5 h; at 7.69 µM (top of the series) unless noted
# Summary of the method: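 Compound effects on IL-6-induced STAT reporter activity were measured in ME-180 cells. After overnight culture, cells were co-treated with 40 pM IL-6 for 5 hrs before beta-lactamase substrate loading at room temperature.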
# [6] = target: Glucocorticoid receptor (Homo sapiens) (UniProt P04150); experiment: GR-GFP Redistribution (AID 450;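 active = compounds whose dose series gives a full or clear partial fitted curve of increased nuclear translocation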; note: potency is the fitted concentration of half-maximal effect); settings: U2OS GR-GFP nuclear translocation, laser cytometry, 2 h
# Glucocorticoid receptor (Homo sapiens), sequence (P04150 whole entry, looked up, the tested form may be a part): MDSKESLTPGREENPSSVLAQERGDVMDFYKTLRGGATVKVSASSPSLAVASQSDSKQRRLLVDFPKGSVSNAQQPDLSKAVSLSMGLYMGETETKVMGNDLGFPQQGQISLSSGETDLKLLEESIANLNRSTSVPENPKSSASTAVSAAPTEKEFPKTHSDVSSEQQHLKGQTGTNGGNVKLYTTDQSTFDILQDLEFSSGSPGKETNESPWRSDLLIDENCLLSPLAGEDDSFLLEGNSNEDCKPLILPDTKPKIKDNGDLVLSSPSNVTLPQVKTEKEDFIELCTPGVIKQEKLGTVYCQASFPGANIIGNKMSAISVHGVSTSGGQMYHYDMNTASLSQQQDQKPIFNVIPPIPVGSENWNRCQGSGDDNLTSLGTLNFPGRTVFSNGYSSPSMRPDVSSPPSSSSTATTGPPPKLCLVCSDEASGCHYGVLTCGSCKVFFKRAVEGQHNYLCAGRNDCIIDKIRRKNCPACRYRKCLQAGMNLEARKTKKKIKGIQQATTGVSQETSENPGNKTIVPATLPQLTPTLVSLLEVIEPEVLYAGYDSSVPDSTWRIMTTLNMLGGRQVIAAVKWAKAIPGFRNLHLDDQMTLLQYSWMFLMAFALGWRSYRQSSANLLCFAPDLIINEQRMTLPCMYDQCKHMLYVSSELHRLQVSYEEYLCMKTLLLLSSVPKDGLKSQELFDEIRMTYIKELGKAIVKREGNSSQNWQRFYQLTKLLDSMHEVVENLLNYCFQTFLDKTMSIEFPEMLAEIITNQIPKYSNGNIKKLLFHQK
# [7] = target: Glucocorticoid receptor (Homo sapiens) (UniProt P04150); experiment: GR-EFC Redistribution (AID 451; calls by dose curve; note: potency is the fitted concentration of half-maximal effect); settings: CHO-K1 GR-EFC translocation, beta-gal luminescence, 2 h
# Summary of the method: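 CHO-K1 cells expressing nuclear EA and GR-ED fragments of b-gal; compounds titrated up to 46 uM final, 2 h at 37 C. GR nuclear translocation read as complemented b-gal luminescence after 1 h RT detection.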
# [8] = target: Mitogen-activated protein kinase 10 (Mus musculus) (UniProt Q61831); experiment: JNK3 AlphaScreen Assay (AID 530; active = well fitted curve in either direction with a large enough effect, not every such curve was filed as active;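 note: kinase came from lysate of stimulated human HepG2 cells; signal reports phosphorylation of biotinylated GST-cJun 1-79 at Ser73 with 10 µM ATP; % is set by controls: 0 for no effect and ±100 for the full control effect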); settings: JNK3 lysate, c-Jun phosphorylation; series mostly up to 57.1 µM
# Summary of the method: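 Activity was read by AlphaScreen after JNK3-containing HepG2 lysate (cytokine pre-activated) phosphorylated biotinylated GST-cJun with 10 uM ATP at room temperature. Phospho-Ser73 cJun antibody with Protein-A acceptor beads provided detection.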
# [9] = target: 3',5'-cyclic-AMP phosphodiesterase 4B (Homo sapiens) (UniProt Q07343); experiment: qHTS Assay for Inhibitors of PDE-IV (AID 607; active = well fitted activation curve with a large enough effect in the main read-out, with a control signal flat, not every such curve was filed as active; note: % of control where 0% means no effect); settings: HEK293 ACTOne CNG channel cells, membrane potential fluorescence; series mostly up to 22.9 µM
# 3',5'-cyclic-AMP phosphodiesterase 4B (Homo sapiens), sequence (Q07343 whole entry, looked up): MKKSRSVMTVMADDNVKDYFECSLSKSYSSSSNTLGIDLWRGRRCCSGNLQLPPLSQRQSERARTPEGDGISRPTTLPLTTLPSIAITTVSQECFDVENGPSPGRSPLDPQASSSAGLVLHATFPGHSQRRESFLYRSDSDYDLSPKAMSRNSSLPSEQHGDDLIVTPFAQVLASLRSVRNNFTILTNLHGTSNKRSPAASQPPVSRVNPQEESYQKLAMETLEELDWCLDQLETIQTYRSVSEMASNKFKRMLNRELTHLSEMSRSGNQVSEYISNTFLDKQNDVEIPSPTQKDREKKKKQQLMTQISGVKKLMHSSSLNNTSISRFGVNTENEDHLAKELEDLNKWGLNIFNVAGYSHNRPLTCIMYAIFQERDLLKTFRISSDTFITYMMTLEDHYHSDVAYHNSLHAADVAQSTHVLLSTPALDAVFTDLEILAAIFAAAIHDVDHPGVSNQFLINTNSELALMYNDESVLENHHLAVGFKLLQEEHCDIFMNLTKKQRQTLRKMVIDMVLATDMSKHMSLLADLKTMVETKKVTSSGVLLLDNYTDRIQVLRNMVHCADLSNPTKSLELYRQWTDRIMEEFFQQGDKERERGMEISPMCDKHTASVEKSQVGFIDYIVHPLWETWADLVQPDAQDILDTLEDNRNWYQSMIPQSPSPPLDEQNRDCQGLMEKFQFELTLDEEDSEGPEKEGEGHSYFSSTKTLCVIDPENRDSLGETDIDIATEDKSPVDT
# Summary of the method: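 ACTOne HEK293 cells carry a modified cAMP-gated CNG channel and express endogenous PDE4; plated 1000 cells/well, compounds up to 22.9 uM final. Membrane-potential dye fluorescence (ex 535/em 590) was read; parental cells received 10 uM forskolin + 100 uM RO 20-1724.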
# [10] = target: Cytochrome P450 3A4 (Homo sapiens) (UniProt P08684); experiment: qHTS Assay for Inhibitors and Substrates of Cytochrome P450 3A4 (AID 884); settings: recombinant CYP3A4, Luciferin-PPXE luminescence; series mostly up to 57.1 µM; note: potency is the fitted concentration of half-maximal effect; nearly all actives have a fitted effect of over 50% in size
# Cytochrome P450 3A4 (Homo sapiens), sequence (P08684 whole entry, looked up): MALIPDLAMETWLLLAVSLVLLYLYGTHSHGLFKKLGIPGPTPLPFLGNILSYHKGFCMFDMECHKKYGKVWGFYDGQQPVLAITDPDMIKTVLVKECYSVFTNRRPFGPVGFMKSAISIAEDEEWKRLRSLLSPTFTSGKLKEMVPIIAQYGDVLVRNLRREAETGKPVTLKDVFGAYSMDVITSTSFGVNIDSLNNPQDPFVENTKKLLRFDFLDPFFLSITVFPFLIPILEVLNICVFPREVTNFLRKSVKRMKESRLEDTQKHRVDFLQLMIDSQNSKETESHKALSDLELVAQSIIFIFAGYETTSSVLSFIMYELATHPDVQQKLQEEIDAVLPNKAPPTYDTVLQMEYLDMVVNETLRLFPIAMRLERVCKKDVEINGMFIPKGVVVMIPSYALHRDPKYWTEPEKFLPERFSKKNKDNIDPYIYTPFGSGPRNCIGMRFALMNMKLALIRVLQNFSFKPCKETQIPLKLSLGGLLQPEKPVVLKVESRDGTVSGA
# Summary of the method: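 Luminescent readout of luciferin produced by CYP3A4 (20 nM) dealkylation of Luciferin-PPXE, 25 uM (its KM). NADPH-driven reaction ran 60 min at RT after 10 min compound preincubation; data scaled to 57 uM ketoconazole as 100% inhibition.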
# [11] = target: Cytochrome P450 3A4 (Homo sapiens) (UniProt P08684); experiment: qHTS Assay for Activators of Cytochrome P450 3A4 (AID 885); settings: recombinant CYP3A4, Luciferin-PPXE luminescence, 60 min; series mostly up to 57.1 µM; note: nearly all actives have a fitted effect of over 65% in size
# Summary of the method: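 CYP3A4 activity: Luciferin-PPXE O-dealkylation, 25uM substrate, 200mM KPO4, RT throughout. Read-out is luciferase luminescence; higher values reflect activation.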
# [12] = target: Dual specificity protein kinase CLK4 (Homo sapiens) (UniProt Q9HAZ1); experiment: qHTS Assay for Inhibitors of CDC-like Kinase 4 (Kinase-Glo Assay) (AID 1770); settings: recombinant Clk4, Kinase-Glo ATP depletion luminescence; series mostly up to 66.7 µM; note: nearly all actives have a fitted effect of over 65% in size; note: potency is the fitted concentration of half-maximal effect
# Dual specificity protein kinase CLK4 (Homo sapiens), sequence (Q9HAZ1 whole entry, looked up): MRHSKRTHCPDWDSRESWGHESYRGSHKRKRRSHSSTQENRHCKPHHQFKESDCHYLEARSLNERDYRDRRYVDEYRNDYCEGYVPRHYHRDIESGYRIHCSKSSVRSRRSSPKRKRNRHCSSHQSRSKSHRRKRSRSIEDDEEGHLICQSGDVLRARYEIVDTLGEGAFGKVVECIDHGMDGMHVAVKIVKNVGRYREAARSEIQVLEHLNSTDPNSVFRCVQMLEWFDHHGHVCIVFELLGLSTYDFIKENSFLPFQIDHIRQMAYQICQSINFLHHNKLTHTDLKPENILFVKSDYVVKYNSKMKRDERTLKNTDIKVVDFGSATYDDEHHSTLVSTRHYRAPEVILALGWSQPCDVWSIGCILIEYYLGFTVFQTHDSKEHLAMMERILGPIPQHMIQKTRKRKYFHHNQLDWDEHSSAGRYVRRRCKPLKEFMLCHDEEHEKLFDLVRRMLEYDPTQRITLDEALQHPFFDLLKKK
# Summary of the method: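 Luminescent ATP-depletion read-out (Kinase-Glo) after 4.5 h room-temperature reaction of Clk4 (25 nM final) with RS peptide (100 uM) and ATP (1 uM), pH 7.5 Tris buffer with MgCl2 and DTT.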
# [13] = target: Dual specificity protein kinase CLK4 (Homo sapiens) (UniProt Q9HAZ1); experiment: qHTS Assay for Inhibitors of CDC-like Kinase 4 (ADP-Glo Assay) (AID 1771); settings: recombinant CLK4, ADP-Glo luminescence; series mostly up to 80 µM; note: nearly all actives have a fitted effect of over 70% in size; note: potency is the fitted concentration of half-maximal effect
# Summary of the method: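 ADP production was read by ADP-Glo luminescence after residual ATP depletion, following 1 h room-temperature reaction of 25 nM Clk4, 1 uM ATP and 100 uM RS peptide with MgCl2, EGTA, DTT and Triton X-100.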
# [14] = target: Dual specificity protein kinase CLK4 (Homo sapiens) (UniProt Q9HAZ1); experiment: qHTS Assay for Inhibitors of CDC-like Kinase 4 (ADP-FP Assay) (AID 1795); settings: Transcreener ADP fluorescence polarization; series mostly up to 50 µM; note: nearly all actives have a fitted effect of over 60% in size; note: potency is the fitted concentration of half-maximal effect
# Summary of the method: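 Kinase activity was measured as ADP production using Transcreener orange tracer (4 nM) and ADP antibody (1 ug/mL) fluorescence polarization, with ADP calculated from a calibration curve. The 1 h reaction contained 6.25 nM Clk4, 1 uM ATP and 100 uM RS peptide at pH 7.5 with Mg2+.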
# [15] = Primary qHTS for small molecule stabilizers of the endoplasmic reticulum resident proteome: Secreted ER Calcium Modulated Protein (SERCaMP) assay (AID 1508630); settings: SH-SY5Y GLuc-SERCaMP (Gaussia luciferase released on ER calcium loss) secretion, thapsigargin, luminescence; series mostly up to 38.4 µM; note: % is set by controls: 0 for no effect and ±100 for the full control effect
# Summary of the method: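 The SH-SY5Y reporter protocol was run at 3 concentrations up to 38.3 uM (primary) or 11 concentrations (follow-up): 16 h compound, 100 nM thapsigargin for 4 h, then extracellular luciferase luminescence.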
# [16] = target: Cytochrome P450 2C9 (Homo sapiens) (UniProt P11712); experiment: qHTS Assay for Inhibitors and Substrates of Cytochrome P450 2C9 (AID 883); settings: recombinant CYP2C9, luciferin-H luminescence, 60 min; series mostly up to 57.1 µM; note: % is set by controls: 0 for no effect and ±100 for the full control effect; nearly all actives have a fitted effect of over 60% in size
# Cytochrome P450 2C9 (Homo sapiens), sequence (P11712 whole entry, looked up): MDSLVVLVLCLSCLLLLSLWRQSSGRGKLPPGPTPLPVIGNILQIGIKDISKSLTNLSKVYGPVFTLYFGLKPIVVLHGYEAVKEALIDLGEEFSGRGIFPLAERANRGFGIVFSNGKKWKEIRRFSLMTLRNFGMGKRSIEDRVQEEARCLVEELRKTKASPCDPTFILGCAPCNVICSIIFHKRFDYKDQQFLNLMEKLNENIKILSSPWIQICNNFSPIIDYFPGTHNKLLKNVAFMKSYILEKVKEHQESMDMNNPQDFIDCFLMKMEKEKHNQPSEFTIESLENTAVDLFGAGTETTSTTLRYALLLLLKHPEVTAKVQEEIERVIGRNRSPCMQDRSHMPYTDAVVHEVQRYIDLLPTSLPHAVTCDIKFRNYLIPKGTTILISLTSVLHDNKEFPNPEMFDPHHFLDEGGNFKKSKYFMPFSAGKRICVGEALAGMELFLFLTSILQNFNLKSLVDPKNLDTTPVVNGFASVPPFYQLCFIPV
# Summary of the method: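 Signal: luciferase luminescence reporting luciferin produced by CYP2C9. Conditions: 10nM enzyme, Luciferin-H 100uM at KM, 25mM KPO4, 37C, 60 min NADPH-driven reaction. Reference: 57uM sulphaphenazole as 100% inhibition.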
# [17] = target: Ubiquitin carboxyl-terminal hydrolase 1 (Homo sapiens) (UniProt O94782); experiment: Inhibitors of USP1/UAF1: Pilot qHTS (AID 504865); settings: purified USP1/UAF1, Ub-rhodamine cleavage fluorescence; series mostly up to 54.9 µM; note: nearly all actives have a fitted effect of over 35% in size; note: potency is the fitted concentration of half-maximal effect
# Ubiquitin carboxyl-terminal hydrolase 1 (Homo sapiens), sequence (O94782 whole entry, looked up): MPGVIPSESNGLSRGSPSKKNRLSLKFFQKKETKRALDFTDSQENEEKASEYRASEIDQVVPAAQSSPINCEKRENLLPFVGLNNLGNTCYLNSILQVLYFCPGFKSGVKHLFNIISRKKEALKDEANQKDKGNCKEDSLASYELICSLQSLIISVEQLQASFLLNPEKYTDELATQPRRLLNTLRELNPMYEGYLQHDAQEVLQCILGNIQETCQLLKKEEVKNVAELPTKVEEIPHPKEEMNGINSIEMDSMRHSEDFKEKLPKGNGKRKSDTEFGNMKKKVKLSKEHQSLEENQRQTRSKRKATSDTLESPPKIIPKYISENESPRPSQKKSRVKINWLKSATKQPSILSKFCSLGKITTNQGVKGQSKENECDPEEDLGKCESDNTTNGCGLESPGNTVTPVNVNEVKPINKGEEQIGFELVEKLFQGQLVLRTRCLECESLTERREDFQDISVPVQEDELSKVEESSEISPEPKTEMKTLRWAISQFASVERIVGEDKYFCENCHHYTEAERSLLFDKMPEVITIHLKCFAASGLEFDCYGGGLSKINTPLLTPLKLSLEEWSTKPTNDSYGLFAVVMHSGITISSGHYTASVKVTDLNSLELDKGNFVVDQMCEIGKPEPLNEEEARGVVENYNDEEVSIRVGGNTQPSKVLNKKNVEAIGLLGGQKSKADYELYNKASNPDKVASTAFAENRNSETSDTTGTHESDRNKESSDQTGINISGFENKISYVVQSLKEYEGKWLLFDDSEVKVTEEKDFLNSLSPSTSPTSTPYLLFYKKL
# Summary of the method: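 Deubiquitinase activity followed as kinetic rhodamine fluorescence release from 150 nM Ub-Rho. 1 nM USP1/UAF1 with compound, after 15 min room-temperature preincubation, in HEPES pH 7.8 buffer containing TCEP, EDTA, BSA and Tween-20.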
SMILES,Potency [1] [µM],"activity change, negative = inhibition [2]",Potency [3],"activity change, negative = inhibition [4]","activity, negative = inhibition [5] [%]",Potency [6] [µM],Potency [7] [µM],Potency [8],Potency [9],Potency [10],Potency [11],Potency [12],Potency [13],Potency [14],outcome [15],Potency [16],Potency [17]
c1cncc(-c2cc(-n3ccnc3)ncn2)c1,> 11.4,-4.01%,0.1 µM (active),4.07%,14.8,> 46,> 46,inactive,inactive,1.58 µM (active),inactive,0.794 µM (active),0.708 µM (active),0.501 µM (active),inactive,–,–
O=c1c(-c2cc(F)cc(F)c2)nc2cncnc2n1C1CC1,> 11.4,-12%,1.26 µM (active),2.52%,-11.9,> 9.22,> 46,inactive,inactive,–,inactive,inactive,inactive,inactive,inactive,inactive,–
CCNc1ncc2nc(-c3cn(C)c4ccccc34)c(=O)n(CCC#N)c2n1,> 11.4,-22.2%,5.01 µM (active),-4.28%,-12.7,> 9.22,> 46,inactive,–,–,inactive,inactive,inactive,inactive,inactive,–,inactive
N#Cc1cccc(-c2nccc(NCc3ccccc3)n2)c1,> 11.4,-20.8%,0.501 µM (active),13.6%,-6.24,> 46,> 46,inactive,–,–,inactive,14.1 µM (active),14.1 µM (active),15.8 µM (active),inactive,–,–
c1nc(NCCN2CCOCC2)c2cc(-c3ccoc3)ccc2n1,> 11.4,-17.7%,12.6 µM (active),-0.57%,-6.63,> 46,> 46,inactive,inactive,–,inactive,0.708 µM (active),0.891 µM (active),0.355 µM (active),inactive,–,inactive
CCNc1ncc2nc(-c3cc(F)cc(F)c3)c(=O)n(CCc3ccccc3)c2n1,> 11.4,109% [activator] (active),25.1 µM (active),137% [activator] (active),–,> 9.22,> 46,inactive,inactive,–,inactive,inactive,inactive,inactive,inactive,–,20 µM (active)
COc1ccc(-c2nc3cnc(OC)nc3n(CCC#N)c2=O)cc1,> 11.4,-7.37%,6.31 µM (active),-4.16%,–,> 9.22,> 46,inactive,inactive,–,–,inactive,inactive,inactive,inactive,–,inactive
Cn1cc(-c2nc3cnc(N4CCNCC4)nc3n(-c3ccccc3)c2=O)c2ccccc21,> 11.4,22.4%,15.8 µM (active),24.6%,–,> 9.22,> 46,–,inactive,–,inactive,inactive,inactive,inactive,inactive,–,inactive
COc1ncc2nc(-c3cn(C)c4ccccc34)c(=O)n(C[C@H]3CCCO3)c2n1,> 11.4,-6.51%,–,3.98%,-5.17,> 9.22,> 46,inactive,–,–,–,inactive,inactive,inactive,inactive,–,inactive
N#CCCn1c(=O)c(CCc2ccccc2)nc2cnc(Nc3ccccc3)nc21,> 11.4,-27.7%,inactive,-25.2%,–,> 9.22,> 46,inactive,inactive,–,inactive,inactive,inactive,inactive,inactive,–,–
COc1ccccc1-c1cncnc1NCc1cnc(C)cn1,> 11.4,-7.64%,20 µM (active),2.58%,4.26,–,> 46,inactive,inactive,1.26 µM (active),inactive,inactive,inactive,inactive,inactive,–,inactive
